Source: PubChem (several laboratories)
BoNT F protease: blocks Botulinum neurotoxin F light chain protease. Multiplex microsphere protease cleavage assay, flow cytometry. inhibition, % at 10 µM. hit rate 0.22% among 360,000; in the data active means inhibition above about 35%, passing the limit was not always enough; inconclusive means no clear call, values can overlap the other calls; further: plate controls were buffer without enzyme for full effect and enzyme alone for no effect
GDH-TPI counter: GDH-TPI coupled enzyme inhibition counter-screen. inhibition, % at 4.8 µM. hit rate 1.2% among 360,000. GDH-TPI coupled enzyme counterscreen, NADH absorbance. AID 588335; in the data active means inhibition above about 30%;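 further: 0% = DMSO wells and 100% = wells lacking the enzyme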
Bead autofluor: flagged as autofluorescent in microsphere protease counterscreen | compound autofluorescence counterscreen, microsphere flow cytometry; stronger effect = higher value | fluorescence intensity (concentration not given with the values) | hit rate 3.1% among 360,000 | AID 624483; in the data active means fluorescence intensity above about 16000; inconclusive means no clear call, values can overlap the other calls
BoNT-A LC inh2: BoNT A light chain protease inhibition. multiplex microsphere protease substrate cleavage, flow cytometry. inhibition, % at 10 µM. hit rate 0.17% among 360,000; further: plate controls were buffer without enzyme for full effect and enzyme alone for no effect
Anthrax LF prot: anthrax lethal factor protease inhibition; P15917; multiplex microsphere protease cleavage assay, LF; inhibition, % at 10 µM; hit rate 0.12% among 360,000; further: plate controls were buffer without enzyme for full effect and enzyme alone for no effect
FBA Mtb inh: inhibits M. tuberculosis FBA enzyme. inhibition, % at 1 µM. purified M. tuberculosis FBA, fluorescence read-out. P9WQA3. hit rate 2.3% among 360,000; in the data active means inhibition above about 27%;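 further: 0% = vehicle and 100% = reference inhibitor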
Target sequence (P9WQA3 whole entry, looked up): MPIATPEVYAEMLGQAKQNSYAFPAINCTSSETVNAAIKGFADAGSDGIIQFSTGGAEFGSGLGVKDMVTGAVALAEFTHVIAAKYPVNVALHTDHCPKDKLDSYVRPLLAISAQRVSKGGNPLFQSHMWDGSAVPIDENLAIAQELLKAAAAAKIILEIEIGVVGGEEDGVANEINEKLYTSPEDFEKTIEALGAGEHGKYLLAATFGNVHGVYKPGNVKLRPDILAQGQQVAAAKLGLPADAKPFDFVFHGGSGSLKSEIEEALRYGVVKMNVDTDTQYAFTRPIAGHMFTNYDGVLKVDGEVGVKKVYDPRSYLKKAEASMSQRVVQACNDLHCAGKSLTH
Starred values were filed as active, the others as inactive; ? = inconclusive; . = not tested or not shown; + = active, no number. Only some compounds are listed: those with a hit (about 6.6% of all), similar ones and a draw of the others. Unless noted, no stated cut-off is given here; in the data, active means inhibition above about 30%; inconclusive means no clear call, values can overlap the other calls; inactive means below that.

SMILES	BoNT F protease	GDH-TPI counter	Bead autofluor	BoNT-A LC inh2	Anthrax LF prot	FBA Mtb inh
COC(=O)c1cc2c(-c3ccccc3)cc3ccccn3c-2c1C(=O)OC	6.6	35.2*	2429	3.2	-1.1	-4.5
Cn1nc(CC(=O)NC2CCCCC2)c2ccccc2c1=O	-3.1	9.9	23933*	-1.7	-1.6	-4.1
O=C(COC(=O)CCSc1ccccc1)Nc1cc(F)ccc1F	-2.9	-1.9	4402	0.1	-6.9	-3.6
COc1ccc(S(=O)(=O)N(C)CC(=O)N2CCN(C)CC2)cc1C	-3.6	-5.8	23309*	-2.2	-0.4	4.5
COc1ccccc1OCc1nnc(SCCN2CCOCC2)o1	-3.5	5.8	22558*	?	-2.4	1.2
COc1ccc(N2C(=NC(=O)C(C)Oc3ccccc3)SC3CS(=O)(=O)CC32)cc1 (configuration not stated)	-6.2	3.0	6333	-0.1	2.7	1.4
COc1cccc(-c2cnc3c(NC(C)=O)cc(-c4ccc(C(=O)NC5CC5)cc4)cn23)c1	0.2	13.4	3748	0.4	-2.4	-2.5
COCC(C)NC(=O)c1ccc(N(C)C)cc1 (configuration not stated)	-5.5	6.3	17509*	-2.0	-2.0	-1.3
CCC1S/C(=N/N=C/c2ccco2)N(Cc2ccccc2C)C1=O (configuration not stated)	?	12.4	3284	?	40.7*	-1.0
Cc1[nH]c(=O)[nH]c(=O)c1S(=O)(=O)N1c2ccc(F)cc2CCC1C (configuration not stated)	0.0	-5.3	9338	-0.3	-3.9	-0.4
Cc1ccc(-c2nc(NCc3ccco3)c3ccccc3n2)cc1	-2.2	4.6	2547	-0.2	-2.2	1.0
O=[N+]([O-])c1cccc(/C=C/c2nc[nH]c2[N+](=O)[O-])c1	-2.6	42.0*	3403	0.6	-3.3	-10.7
Cc1cccc(-c2nc(CS(=O)CC(=O)NC3CCCC3)c(C)o2)c1 (configuration not stated)	-5.3	10.0	5030	0.0	-13.5	4.4
CC(C)NC(=O)c1ccc(COc2ccc(C(C)(C)C)cc2)o1	-24.6	8.0	3472	-6.9	-2.0	4.1
COC(=O)C1=NN(c2ccc(C)cc2)C2(S1)SC(C(C)=O)=C(C)N2c1ccccc1 (configuration not stated)	-6.7	-7.8	23648*	-2.6	-5.3	5.5
CCOC(=O)c1c(C)[nH]c(C(=O)N/N=C/c2ccc(OC)c(OC)c2)c1C	0.7	43.1*	5029	-0.2	-2.3	-3.4
O=c1c(O)c(-c2ccccc2)oc2ccccc12	12.4	20.6	5182	15.8	24.5	4.3
CCN(CC)S(=O)(=O)c1ccc(N/N=C(\C)c2ccncc2)nc1	-13.8	37.9*	3056	-3.9	0.6	-3.5
O=C(CCCN1C(=O)CCC1=O)Nc1ccc(Br)cc1F	0.0	-3.7	23503*	0.4	-0.1	-5.9
Cc1cc(C)c2c(C)c(C(=O)NCc3ccncc3)oc2c1	-10.6	-4.0	10450	-0.8	-5.2	10.1
COc1ccc(-c2cc3nc(C)n(N)c(=O)c3s2)cc1	?	32.4*	3643	-1.0	9.4	+
CCCCCNC(=O)c1c[nH]c2ccc(S(=O)(=O)N3CCC4(CC3)OCCO4)cc2c1=O	-4.3	11.8	2040	0.4	2.3	8.2
Cc1ccsc1C(=O)NNC(=O)c1ccncc1	-4.5	19.6	4586	-1.7	-4.7	3.5
O=C(C[C@@H]1C[C@@H]2c3cc(NC(=O)C4CCOCC4)ccc3O[C@@H]2[C@H](CO)O1)NCc1ccccn1	-4.6	0.0	3424	0.2	0.7	-2.0
O=C(CN1C(=O)c2ccccc2C1=O)N1CCCCC1	12.7	9.7	4373	-0.1	-5.4	-0.5
SMILES	BoNT F protease	GDH-TPI counter	Bead autofluor	BoNT-A LC inh2	Anthrax LF prot	FBA Mtb inh
O=C(NCCCN1CCN(Cc2ccccc2)CC1)C1CCN(S(=O)(=O)N2CCC3(CC2)OCCO3)CC1	23.1	0.0	21569*	-4.6	4.5	0.1
O=C(CNS(=O)(=O)c1ccc2ccccc2c1)OCC(=O)c1ccc(Br)s1	7.0	4.8	18275*	4.6	-1.7	-0.3
COCCn1c(N)c(S(=O)(=O)c2cccs2)c2nc3ccccc3nc21	-6.1	25.5	9865	1.9	-5.1	+
CCCC(=O)Nc1nnc(S(=O)(=O)N(CC)c2ccc(OC)cc2)s1	18.6	-0.6	3799	-1.3	-3.0	0.0
Oc1cccc2ccc(/C=C/c3cccs3)nc12	-12.6	30.9*	10079	-1.1	-6.7	-1.9
COc1ccccc1CNC(=O)CCc1c(C)nc2cc(-c3ccccc3OC)nn2c1C	-9.7	9.3	6198	0.6	4.9	16.5
C=CCNc1nc(C(=O)OCC(=O)N(Cc2ccccc2)C(C)C)cs1	-0.8	-1.5	3902	-0.4	-7.6	0.9
Cc1ccc(NC(=O)N2CCN(c3ncccc3C(F)(F)F)CC2)cc1	-6.0	13.1	5896	-1.5	-4.6	1.4
O=C(N=Nc1c(O)[nH]c2ccccc12)c1ccccc1NS(=O)(=O)c1cccs1	4.1	33.6*	1986	-0.4	-0.1	-3.5
Cc1cccc(C)c1-n1nnnc1C(c1cc2ccccc2o1)N1CCN(C/C=C/c2ccccc2)CC1 (configuration not stated)	-8.5	.	6205	-1.0	-3.3	1.2
COc1cccc(-c2nc(-c3ccc(NC(=O)c4cccs4)cc3)no2)c1	3.0	0.9	2738	0.5	-5.4	3.2
CCC1(C)Cc2ccccc2-c2nc(NN)[nH]c(=O)c21 (configuration not stated)	-10.1	16.0	3120	-1.6	-10.1	24.8
O=C(NCc1cccnc1)C(=O)Nc1cc2c3c(c1)CC(=O)N3CCC2	6.4	-2.1	4930	0.3	-0.6	-1.0
FC(F)(F)c1nnc2c(Sc3ccccn3)nc3ccccc3n12	2.7	6.4	22962*	1.4	1.1	1.0
CSc1nncn1/N=C/c1ccccc1F	-5.5	3.9	23258*	?	-1.4	0.8
COc1cc(/C=C2\SC(=O)N(CC(=O)Nc3ccc(C)cc3)C2=O)cc(Cl)c1OCC(=O)O	28.4	33.3*	3333	0.4	-0.2	-2.3
Cc1cccc(-n2nc3c(c2NC(=O)c2ccc(S(=O)(=O)N4CCOCC4)cc2)CSC3)c1C	-0.5	7.6	23238*	?	0.7	-1.3
COC(=O)c1ccccc1NC(=O)COC(=O)Cc1ccc(S(=O)(=O)N2CCOCC2)s1	-3.4	5.7	3687	-0.9	-5.4	4.0
Cc1cccc(-n2ncc3c(N4CCCc5ccccc54)ncnc32)c1	-0.2	15.5	20241*	0.9	-6.4	11.8
CCOC(=O)C1CCCN(C(=O)c2cccc(NC(=O)C(CC)CC)c2)C1 (configuration not stated)	5.0	6.7	3615	-1.4	-2.6	3.9
CCOc1cc(/C=N/n2cnnc2)ccc1O	-10.6	33.9*	7551	-1.0	-1.6	2.6
Cc1cccn2c(=O)c3cc(C(=O)NCCN4CCOCC4)c(=N)n(CCCN4CCOCC4)c3nc12	0.2	6.7	3634	3.2	-5.3	114.3*
